The values below come from ChEMBL document CHEMBL1961873, “Compounds: GSK PKIS; Assays: Nanosyn kinase panel” (2012).

Each structure is given as a SMILES string. “And” between values parts separate entries of the source, which are not always exact repeats. Identical values can stand only once.

Experiment [1] has as its system Proto-oncogene tyrosine-protein kinase receptor Ret (Homo sapiens), P07949 [Y791F]. As to conditions: at 1 µM.
Experiment [2] has as its target Macrophage-stimulating protein receptor (Homo sapiens) (UniProt Q04912). As to conditions: at 0.1 µM.
Experiment [3] shares this target. As to conditions: at 1 µM.
The target of experiment [4] is Proto-oncogene tyrosine-protein kinase ROS (Homo sapiens) (UniProt P08922). As to conditions: at 0.1 µM.
The target is the same in experiment [5]. The conditions noted are these: at 1 µM.
In experiment [6] the target is Proto-oncogene tyrosine-protein kinase Src (Homo sapiens) (UniProt P12931). The conditions noted are these: at 0.1 µM.
Sequence of Proto-oncogene tyrosine-protein kinase Src (Homo sapiens) (P12931 2-536 limits assumed): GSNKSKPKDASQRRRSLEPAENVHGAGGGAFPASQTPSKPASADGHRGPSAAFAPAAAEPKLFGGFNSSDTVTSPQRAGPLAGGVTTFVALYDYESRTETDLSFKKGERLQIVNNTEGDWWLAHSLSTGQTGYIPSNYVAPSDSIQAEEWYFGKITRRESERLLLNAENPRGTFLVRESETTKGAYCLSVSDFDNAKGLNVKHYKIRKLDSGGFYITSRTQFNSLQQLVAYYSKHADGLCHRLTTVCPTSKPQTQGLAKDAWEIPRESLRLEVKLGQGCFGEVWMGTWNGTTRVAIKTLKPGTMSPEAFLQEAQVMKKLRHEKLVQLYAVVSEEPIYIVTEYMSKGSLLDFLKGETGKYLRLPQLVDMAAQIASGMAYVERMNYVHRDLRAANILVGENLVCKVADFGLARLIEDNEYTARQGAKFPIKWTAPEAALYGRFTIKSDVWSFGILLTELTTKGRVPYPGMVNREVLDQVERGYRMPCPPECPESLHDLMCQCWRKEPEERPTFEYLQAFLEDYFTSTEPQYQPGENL
Experiment [7] has the same target. The conditions noted are these: at 1 µM.
Experiment [8] deals with Tyrosine-protein kinase Srms (Homo sapiens) (UniProt Q9H3Y6). The conditions noted are these: at 0.1 µM.
Sequence of Tyrosine-protein kinase Srms (Homo sapiens) (Q9H3Y6 whole entry): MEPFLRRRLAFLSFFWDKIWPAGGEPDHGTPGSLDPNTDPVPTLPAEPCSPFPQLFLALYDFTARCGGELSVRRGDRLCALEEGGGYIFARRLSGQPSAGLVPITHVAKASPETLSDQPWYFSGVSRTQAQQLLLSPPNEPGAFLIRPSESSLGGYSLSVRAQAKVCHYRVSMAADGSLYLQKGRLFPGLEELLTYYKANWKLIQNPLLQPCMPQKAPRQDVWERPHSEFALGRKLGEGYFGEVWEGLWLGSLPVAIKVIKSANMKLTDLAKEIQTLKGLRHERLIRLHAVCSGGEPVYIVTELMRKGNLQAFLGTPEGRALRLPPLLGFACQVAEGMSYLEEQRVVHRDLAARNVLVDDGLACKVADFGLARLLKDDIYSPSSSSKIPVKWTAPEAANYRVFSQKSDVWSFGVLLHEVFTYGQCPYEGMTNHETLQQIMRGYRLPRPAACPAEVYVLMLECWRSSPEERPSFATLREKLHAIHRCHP
Experiment [9] has the same target. The conditions noted are these: at 1 µM.
The target in experiment [10] is Tyrosine-protein kinase SYK (Homo sapiens) (UniProt P43405). As to conditions: at 0.1 µM.
The target is the same in experiment [11]. As to conditions: at 1 µM.
Experiment [12] addresses T1, Tyrosine-protein kinase Tec (Homo sapiens) (UniProt P42680).
T1 sequence (whole entry): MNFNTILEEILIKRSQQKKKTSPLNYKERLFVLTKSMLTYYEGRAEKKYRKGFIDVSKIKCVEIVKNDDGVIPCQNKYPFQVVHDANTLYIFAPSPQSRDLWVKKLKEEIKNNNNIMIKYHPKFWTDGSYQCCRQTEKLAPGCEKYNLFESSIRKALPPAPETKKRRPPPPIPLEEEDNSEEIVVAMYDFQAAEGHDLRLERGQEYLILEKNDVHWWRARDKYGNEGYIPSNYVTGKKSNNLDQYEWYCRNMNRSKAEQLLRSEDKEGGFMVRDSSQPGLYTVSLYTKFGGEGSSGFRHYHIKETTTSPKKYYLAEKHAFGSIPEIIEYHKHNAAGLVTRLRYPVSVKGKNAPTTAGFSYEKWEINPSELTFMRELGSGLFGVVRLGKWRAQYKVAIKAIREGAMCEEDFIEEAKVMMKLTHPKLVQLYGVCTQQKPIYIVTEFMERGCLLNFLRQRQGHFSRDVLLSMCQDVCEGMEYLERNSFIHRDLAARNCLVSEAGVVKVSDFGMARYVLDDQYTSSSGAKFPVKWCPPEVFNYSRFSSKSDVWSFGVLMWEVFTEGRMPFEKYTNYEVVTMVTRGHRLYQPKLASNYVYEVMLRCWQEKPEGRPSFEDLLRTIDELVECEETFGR
As to conditions: at 0.1 µM.

The target in experiment [13] is T1, Tyrosine-protein kinase Tec (Homo sapiens). The conditions noted are these: at 1 µM.
The target in experiment [14] is Angiopoietin-1 receptor (Homo sapiens) (UniProt Q02763). The conditions noted are these: at 0.1 µM.
Sequence of Angiopoietin-1 receptor (Homo sapiens) (Q02763 whole entry): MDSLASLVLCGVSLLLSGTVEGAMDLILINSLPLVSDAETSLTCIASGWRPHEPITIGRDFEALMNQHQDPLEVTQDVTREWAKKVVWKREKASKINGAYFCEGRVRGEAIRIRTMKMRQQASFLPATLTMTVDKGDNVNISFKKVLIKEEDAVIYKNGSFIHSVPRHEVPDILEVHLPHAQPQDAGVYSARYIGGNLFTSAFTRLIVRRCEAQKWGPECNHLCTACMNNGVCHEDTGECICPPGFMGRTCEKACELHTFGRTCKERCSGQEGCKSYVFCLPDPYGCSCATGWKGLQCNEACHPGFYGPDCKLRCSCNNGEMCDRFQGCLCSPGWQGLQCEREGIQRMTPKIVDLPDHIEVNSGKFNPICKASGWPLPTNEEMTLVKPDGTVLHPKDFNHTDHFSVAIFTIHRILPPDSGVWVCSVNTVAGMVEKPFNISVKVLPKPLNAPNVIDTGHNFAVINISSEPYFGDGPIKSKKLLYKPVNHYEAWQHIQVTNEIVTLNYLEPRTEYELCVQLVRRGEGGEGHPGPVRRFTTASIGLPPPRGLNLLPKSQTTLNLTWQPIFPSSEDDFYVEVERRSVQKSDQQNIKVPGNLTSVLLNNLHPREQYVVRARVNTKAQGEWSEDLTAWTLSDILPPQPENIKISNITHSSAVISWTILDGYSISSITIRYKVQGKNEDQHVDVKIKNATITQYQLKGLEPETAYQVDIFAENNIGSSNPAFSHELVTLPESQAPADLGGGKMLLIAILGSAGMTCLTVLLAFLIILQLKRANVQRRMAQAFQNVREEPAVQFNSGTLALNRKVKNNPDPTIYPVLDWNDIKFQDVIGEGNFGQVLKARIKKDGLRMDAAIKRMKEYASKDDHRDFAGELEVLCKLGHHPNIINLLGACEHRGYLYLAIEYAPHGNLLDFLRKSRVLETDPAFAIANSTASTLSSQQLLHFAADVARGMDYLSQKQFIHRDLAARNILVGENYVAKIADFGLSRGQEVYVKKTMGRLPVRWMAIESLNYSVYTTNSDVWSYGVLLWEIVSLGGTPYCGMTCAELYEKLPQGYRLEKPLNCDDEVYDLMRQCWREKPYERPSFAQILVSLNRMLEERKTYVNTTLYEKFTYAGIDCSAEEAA
For experiment [15] the target is unchanged. The conditions noted are these: at 1 µM.
Experiment [16] has as its target T2, Non-receptor tyrosine-protein kinase TNK1 (Homo sapiens) (UniProt Q13470).
T2 sequence (whole entry): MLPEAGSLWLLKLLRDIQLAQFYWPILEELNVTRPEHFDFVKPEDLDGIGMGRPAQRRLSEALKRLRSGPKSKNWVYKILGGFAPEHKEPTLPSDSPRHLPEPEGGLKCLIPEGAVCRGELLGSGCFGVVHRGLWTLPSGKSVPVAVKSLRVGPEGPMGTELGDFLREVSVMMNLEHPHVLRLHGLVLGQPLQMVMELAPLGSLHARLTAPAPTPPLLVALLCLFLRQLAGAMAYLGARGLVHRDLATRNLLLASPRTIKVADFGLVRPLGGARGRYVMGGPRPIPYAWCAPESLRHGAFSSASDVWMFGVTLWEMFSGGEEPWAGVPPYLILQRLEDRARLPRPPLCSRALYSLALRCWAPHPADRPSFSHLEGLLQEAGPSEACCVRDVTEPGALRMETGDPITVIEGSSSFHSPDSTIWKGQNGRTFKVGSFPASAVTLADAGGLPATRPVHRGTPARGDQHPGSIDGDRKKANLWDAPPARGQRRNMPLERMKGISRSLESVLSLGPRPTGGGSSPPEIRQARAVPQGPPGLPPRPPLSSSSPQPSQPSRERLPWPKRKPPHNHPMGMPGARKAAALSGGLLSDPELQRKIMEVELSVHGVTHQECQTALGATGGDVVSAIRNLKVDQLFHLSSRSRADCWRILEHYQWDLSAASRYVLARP
The conditions noted are these: at 0.1 µM.

In experiment [17] the target is T2, Non-receptor tyrosine-protein kinase TNK1 (Homo sapiens). The conditions noted are these: at 1 µM.
The target in experiment [18] is Activated CDC42 kinase 1 (Homo sapiens) (UniProt Q07912). The conditions noted are these: at 0.1 µM.
Sequence of Activated CDC42 kinase 1 (Homo sapiens) (Q07912 whole entry, looked up): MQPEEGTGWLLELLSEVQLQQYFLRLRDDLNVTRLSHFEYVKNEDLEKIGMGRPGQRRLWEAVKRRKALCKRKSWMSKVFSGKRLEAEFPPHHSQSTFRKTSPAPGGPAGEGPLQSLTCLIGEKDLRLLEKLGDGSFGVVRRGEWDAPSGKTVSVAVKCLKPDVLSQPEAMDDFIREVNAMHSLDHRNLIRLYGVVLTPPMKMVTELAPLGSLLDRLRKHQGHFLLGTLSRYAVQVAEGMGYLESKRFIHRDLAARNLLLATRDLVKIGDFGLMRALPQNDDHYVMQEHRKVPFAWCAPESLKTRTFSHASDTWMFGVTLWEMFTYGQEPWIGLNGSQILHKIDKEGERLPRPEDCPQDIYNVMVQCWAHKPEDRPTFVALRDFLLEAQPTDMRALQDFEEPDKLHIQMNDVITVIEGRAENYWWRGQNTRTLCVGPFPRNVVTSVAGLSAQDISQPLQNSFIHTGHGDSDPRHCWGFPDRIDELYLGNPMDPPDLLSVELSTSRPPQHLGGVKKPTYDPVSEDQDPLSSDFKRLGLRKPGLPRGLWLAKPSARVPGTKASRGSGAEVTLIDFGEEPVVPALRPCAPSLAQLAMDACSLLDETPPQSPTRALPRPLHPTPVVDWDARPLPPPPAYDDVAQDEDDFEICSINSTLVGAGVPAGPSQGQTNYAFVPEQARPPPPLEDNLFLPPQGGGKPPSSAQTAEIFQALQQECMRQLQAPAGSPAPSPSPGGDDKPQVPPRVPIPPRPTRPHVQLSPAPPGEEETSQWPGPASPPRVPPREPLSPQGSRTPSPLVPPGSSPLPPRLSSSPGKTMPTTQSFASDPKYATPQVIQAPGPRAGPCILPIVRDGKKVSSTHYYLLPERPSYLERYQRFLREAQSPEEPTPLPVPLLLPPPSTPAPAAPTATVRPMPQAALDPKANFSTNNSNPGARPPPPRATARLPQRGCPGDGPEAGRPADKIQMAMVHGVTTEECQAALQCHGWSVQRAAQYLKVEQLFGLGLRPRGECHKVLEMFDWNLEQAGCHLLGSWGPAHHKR
Experiment [19] has the same target. The conditions noted are these: at 1 µM.
Experiment [20] deals with High affinity nerve growth factor receptor (Homo sapiens) (UniProt P04629). The conditions noted are these: at 0.1 µM.

Sequence of Macrophage-stimulating protein receptor (Homo sapiens) (Q04912 25-304 limits assumed): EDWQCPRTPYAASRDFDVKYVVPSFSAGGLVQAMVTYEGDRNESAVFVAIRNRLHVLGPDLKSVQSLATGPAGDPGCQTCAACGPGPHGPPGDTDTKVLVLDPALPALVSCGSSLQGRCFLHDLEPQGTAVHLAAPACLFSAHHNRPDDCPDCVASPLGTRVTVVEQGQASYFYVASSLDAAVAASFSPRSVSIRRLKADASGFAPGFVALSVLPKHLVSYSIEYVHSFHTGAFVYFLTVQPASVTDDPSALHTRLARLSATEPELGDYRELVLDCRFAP
Sequence of Macrophage-stimulating protein receptor (Homo sapiens) (Q04912 310-1400 limits assumed): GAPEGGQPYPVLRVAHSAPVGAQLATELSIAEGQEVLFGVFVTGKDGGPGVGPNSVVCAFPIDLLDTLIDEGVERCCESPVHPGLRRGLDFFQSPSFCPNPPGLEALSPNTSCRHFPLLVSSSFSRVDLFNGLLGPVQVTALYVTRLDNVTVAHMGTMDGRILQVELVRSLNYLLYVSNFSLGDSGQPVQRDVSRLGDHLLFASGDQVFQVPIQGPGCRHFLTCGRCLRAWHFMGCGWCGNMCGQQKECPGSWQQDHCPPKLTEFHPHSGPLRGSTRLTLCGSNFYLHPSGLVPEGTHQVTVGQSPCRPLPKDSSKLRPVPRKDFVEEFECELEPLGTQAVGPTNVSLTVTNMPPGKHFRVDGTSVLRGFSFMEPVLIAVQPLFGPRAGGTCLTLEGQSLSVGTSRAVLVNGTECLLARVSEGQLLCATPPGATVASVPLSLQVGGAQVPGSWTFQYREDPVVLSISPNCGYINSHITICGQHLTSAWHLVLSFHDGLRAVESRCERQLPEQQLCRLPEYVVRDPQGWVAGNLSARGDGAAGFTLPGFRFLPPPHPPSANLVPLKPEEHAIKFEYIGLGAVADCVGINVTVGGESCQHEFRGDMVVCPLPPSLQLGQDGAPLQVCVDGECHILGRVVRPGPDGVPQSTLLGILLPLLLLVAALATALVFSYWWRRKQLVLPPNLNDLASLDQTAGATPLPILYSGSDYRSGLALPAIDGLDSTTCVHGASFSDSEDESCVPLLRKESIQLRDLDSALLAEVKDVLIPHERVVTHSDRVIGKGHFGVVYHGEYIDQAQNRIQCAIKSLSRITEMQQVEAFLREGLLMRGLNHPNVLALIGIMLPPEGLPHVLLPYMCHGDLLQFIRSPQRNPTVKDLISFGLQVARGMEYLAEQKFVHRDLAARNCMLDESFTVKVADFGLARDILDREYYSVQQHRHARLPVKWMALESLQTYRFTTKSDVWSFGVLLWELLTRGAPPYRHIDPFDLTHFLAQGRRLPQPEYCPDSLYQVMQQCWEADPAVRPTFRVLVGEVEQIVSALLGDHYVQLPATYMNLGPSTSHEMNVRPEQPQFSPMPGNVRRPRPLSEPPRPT

In general, inhibition refers to the relative decrease from the control value, in per cent. Consider `FC(F)(F)CNc1nccc(-c2cnn3ncccc23)n1`, for which the inhibition is 2.92% in experiment [1]; 1.76% in [2]; -1.8% in experiment [3]; -0.19% in experiment [4]; 2.27% in experiment [5]; 3.96% in experiment [6]. The inhibition in experiment [7] is 3.98%; in [8], -5.51%; in [9] it was -3.04%; in experiment [10] it was -0.18%; in experiment [11], -3.33%; in experiment [12], 0.22%. For the same compound, the inhibition in experiment [13] amounted to 2.62%; in experiment [14], 1.95%; in [15], 3.61%; in [16], 0.51%; in experiment [17], 4.99%; in experiment [18], 0.71%. Also, the inhibition in experiment [19] is -0.17%; in experiment [20] it was -0.41%.
For the compound `Cc1c2ccc(N(C)c3ccnc(Nc4cccc(S(N)(=O)=O)c4)n3)cc2nn1C`, the inhibition in experiment [1] was 80.3%; in [2] it was 2.6%; in experiment [3] it was 9.61%; in experiment [4], 38.7%; in [5], 78.1%; in experiment [6], 40.5%. The inhibition was 82.8% in experiment [7]; 1.27% in experiment [8]; 17.6% in experiment [9]; -4.22% in experiment [10]; -6.33% in [11]; 13.8% in [12]. For the same compound, the inhibition in [13] was found to be 50.2%; in experiment [14], 12.4%; in experiment [15], 53%; in [16], 16.6%; in [17], 60.1%; in experiment [18], 1.67%. The inhibition came to 4.21% in [19] and 4.18% in [20].
`NC(=O)c1ccc2c(-c3ccnc(NCCCO)n3)c(-c3ccc(F)cc3)nn2c1`: the inhibition in experiment [1] was determined as 19.4%; in experiment [2], 2.03%; in [3] it was 9.13%; in experiment [4] it was 8.51%; in experiment [5], 10.6%; in experiment [6], 0.24%. The inhibition in experiment [7] was 12.9%; in experiment [8] it was 15%; in experiment [9] it was 4.79%; in experiment [10], -5.36%; in experiment [11], -0.6%; in experiment [12], 5.81%. Further, the inhibition was determined as 16.1% in experiment [13]; 5.27% in [14]; 6.83% in experiment [15]; 4.67% in experiment [16]; 2.83% in [17]; 0.88% in [18]. In addition, the values for the inhibition in experiment [19] and in [20] were 5% and 3.75%, respectively.
Take `O=C1Nc2ccccc2/C1=C1\CCc2cc(O)ccc21`: the inhibition in [1] was 64.6%; in experiment [2] it was 5.94%; in [3], 2.23%; in experiment [4] it was 10.8%; in experiment [5], 18.6%; in experiment [6], -0.52%. Moreover, the inhibition was 15.2% in [7]; -1.04% in [8]; -4.06% in [9]; -8.61% in [10]; -3.48% in [11]; 5.96% in experiment [12]. In addition, the inhibition came to 10.2% in experiment [13]; 4.53% in [14]; 7.58% in experiment [15]; 11.5% in [16]; 45.2% in experiment [17]; 0.75% in experiment [18]. The figures for the inhibition in experiment [19] and in [20] were 1.9% and 18.6%, respectively.
Turning to `COc1cc(Nc2ncc(-c3ccccc3)o2)cc(OC)c1`, the inhibition was 13.2% in experiment [1]; 4.66% in experiment [2]; -0.05% in [3]; 3.98% in [4]; 11.9% in experiment [5]; 14.9% in [6]. Moreover, the inhibition in [7] is 49.7%; in experiment [8], 2.58%; in [9] it was 3.5%; in experiment [10], -2.45%; in [11], -7.57%; in experiment [12], 2.12%. In addition, the inhibition in [13] came to 7.94%; in experiment [14] it was 3.94%; in experiment [15] it was 7.85%; in [16], 2.49%; in experiment [17] it was 31.1%; in [18], 1.44%. The inhibition in [19] came to 3.07%; in [20] it was 3.5%.
Consider `COc1cc2c(cc1Nc1nc(Nc3cccc(F)c3C(N)=O)c3cc[nH]c3n1)N(C(=O)CN1CCN(C(C)C)CC1)CC2`, for which the inhibition was 6.08% in experiment [1]; -1.39% in experiment [2]; -1.15% in experiment [3]; 31.6% in [4]; 73.7% in experiment [5]; 4.53% in experiment [6]. The inhibition is 11.8% in [7]; -1.09% in [8]; 0.82% in experiment [9]; 3.25% in experiment [10]; 3.08% in experiment [11]; 5.26% in [12]. Further, the inhibition is 1.94% in experiment [13]; 4.46% in experiment [14]; 2.66% in [15]; 3.48% in experiment [16]; 22.4% in experiment [17]; 1.09% in experiment [18]. Further, the inhibition in experiment [19] was determined as 5.91%; in [20], 1.48%.
In the case of `CC1(C)CC(n2cnc(-c3ccc(F)cc3)c2-c2ccnc(N)n2)CC(C)(C)N1`, the inhibition in experiment [1] is 1.67%; in experiment [2], 2.97%; in experiment [3] it was 5.62%; in experiment [4], 5.01%; in experiment [5], 7.73%; in experiment [6], -1.43%. The inhibition in [7] is 5.26%; in [8], 0.52%; in experiment [9], -1.76%; in experiment [10] it was -1.03%; in [11], 0.92%; in experiment [12], 1.41%. Moreover, the inhibition was -0.41% in experiment [13]; 1.61% in experiment [14]; 3.96% in experiment [15]; -0.43% in experiment [16]; -1.61% in [17]; -0.24% in experiment [18]. The inhibition in [19] is 0.43%; in experiment [20], 6.46%.
For `Nc1nccc(-c2c(-c3ccc(F)cc3)ncn2C2CCNCC2)n1`, the inhibition in [1] is 18.1% and 7.68%; in experiment [2] it was 7.21%; in [3], -1.75% and 1.85%; in experiment [4], 1.07% and 4.79%; in experiment [5] it was 8.31% and 7.82%; in experiment [6], -4.6% and -5.2%. Further, the inhibition in experiment [7] is 0.47% and 5.61%; in [8], -1% and 0.6%; in experiment [9], 1.09% and -0.34%; in experiment [10], 0.33% and 1.19%; in [11], -2.74% and 1.45%; in [12] it was -2.4% and 0.94%. Moreover, the inhibition in experiment [13] is -2.93% and 2.08%; in [14], -0.35% and 2.75%; in experiment [15], 1.51% and 1.25%; in experiment [16], -6.18% and -1.13%; in experiment [17], -2.86% and -0.41%; in experiment [18], -1.87% and 0.84%. Also, the inhibition was -2.1% and 1.2% in experiment [19]; -1.68% and 4.53% in experiment [20].
Consider `O=C(O[C@H]1CN[C@H](C#Cc2cc3ncnc(Nc4ccc5c(cnn5Cc5ccccc5)c4)c3s2)C1)N1CCOCC1`, for which the inhibition in experiment [1] was 8.34%; in experiment [2] it was 0.29%; in [3], 2.37%; in experiment [4], 1.38%; in experiment [5], -0.29%; in experiment [6], 0.01%. Besides, the inhibition in experiment [7] is -0.98%; in [8], -0.4%; in [9], 2.01%; in experiment [10] it was 0.27%; in experiment [11] it was 0.67%; in experiment [12], 2.33%. Moreover, the inhibition in experiment [13] was 2.89%; in [14] it was 0.41%; in experiment [15] it was 5.18%; in experiment [16], 0.45%; in experiment [17], 9.52%; in [18], -0.92%. Moreover, the inhibition in experiment [19] was -1.03%; in experiment [20], -1.24%.
